Pf growth 96h: Primary qHTS for delayed death inhibitors of the malarial parasite plastid, 96 hour incubation; P. falciparum luciferase reporter growth, 96 h; actives 6.9% (n = 320,000); Potency, µM (titrated, usually from 28.7 µM), for the others: top-dose activity change, negative = inhibition, hits mostly inhibitors; further: potency means the concentration at half of the fitted maximal effect
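Two-generation exposure (96 h) targets delayed-death phenotype. Reporter parasites carrying integrated firefly luciferase, in red cells at 2% hematocrit and 0.05% parasitemia final, kept at 37 C, 5% CO2; luminescence loss indicates inhibition.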
HCMV antiviral: qHTS Assay for inhibitors of the human cytomegalovirus (HCMV); HFF cells, HCMV-luciferase reporter, 72 h; hits give low values; activity change, negative = inhibition, % at 57.5 µM; actives 4.5% (n = 410,000); AID 1259415, 2018; in the data active means activity change below about -60%; inconclusive means no clear call, values can overlap the other calls; inactive means above about -39%
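Screen run at 2 compound doses on HFFs infected with reporter HCMV, MOI 1 PFU/cell. Luciferase activity from cell lysates at 72 h post infection gave inhibition relative to buffer-only and Salinomycin wells.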
Lassa entry inh: qHTS for Inhibitors of binding or entry into cells for Lassa Virus; actives 1.2% (n = 300,000); Potency, µM (highest dose often 37.9 µM), for the others: top-dose activity change, negative = inhibition, usual class: inhibitors; Lassa virus pseudotype entry inhibition, cell reporter; AID 540256, 2011; calls by dose curve; tested in HEK293 cells; further: potency means the concentration at half of the fitted maximal effect; nearly all actives have a fitted effect of over 50% in size
Marburg entry inh: qHTS for inhibitors of binding or entry into cells for Marburg Virus; Marburg virus pseudotyped entry inhibition, cell reporter; Potency, µM (top dose mostly 37.8 µM), without a hit: at the top dose activity change, negative = inhibition, most hits filed as inhibitors; actives 1.8% (n = 300,000); calls by dose curve; tested in HEK293 cells; further: potency means the concentration at half of the fitted maximal effect
HCV inh: qHTS Assay for Inhibitors of Hepatitis C Virus (HCV); actives 3.4% (n = 340,000); AID 651820, 2012; Potency, µM (doses to about 41.8 µM), inactives show top-dose activity change, negative = inhibition, most hits filed as inhibitors; Huh7.5.1 HCVcc-Cre infection, luciferase reporter, 44 h; further: potency means the concentration at half of the fitted maximal effect
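Luciferase read-out (15 sec integration) after a 15 min room-temperature substrate step quantifies HCVcc-Cre infection. Cells, 1,000 per well, had compound added 4 h post-plating, then virus at ~0.5 moi, and were cultured 44 h.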
Pf growth 48h: Primary qHTS for delayed death inhibitors of the malarial parasite plastid, 48 hour incubation; Potency, µM (highest dose often 28.7 µM), without a hit: at the top dose activity change, negative = inhibition, usual class: inhibitors; actives 5.9% (n = 310,000); P. falciparum luciferase growth in erythrocytes, 48 h; further: potency means the concentration at half of the fitted maximal effect
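Firefly luciferase activity from engineered P. falciparum reports growth; inhibitors lower the luminescent signal. Cultures contained 2% hematocrit erythrocytes at 0.1% final parasitemia.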
An asterisk follows results filed as active; ? = inconclusive; . = not tested or not shown; + = active, no number; [ ] = another dose, or the depositor's remark. This is a sample that favours compounds with a hit; in the whole collection about 14% have one here. Unless noted, the call rests on the fitted dose curve; in most records, active means well fitted inhibition curve with a large enough effect; inconclusive means small, poorly fitted or top-dose-only effect, or another doubt; inactive means no such curve, though single readings can be large or run the other way. On the % scale 0 is the no-effect control and ±100 the full control effect.

SMILES | Pf growth 96h | HCMV antiviral | Lassa entry inh | Marburg entry inh | HCV inh | Pf growth 48h
O=C(N/N=C/c1ccccc1O)c1ccc2c(c1)OCO2 | 103.6% | -91.9* | ? | 5.01µM* | 5.62µM* | -5.9%
CCCNC(=O)c1cc(C2CCCCN2C(=O)c2ccccc2)on1 (stereo not drawn) | . | -3.7 | . | . | . | .
COc1cc2c(OC(C)=O)c3c(c(-c4ccc5c(c4)OCO5)c2cc1OC)C(=O)OC3 | ? | -93.0* | . | . | ? | -0.2%
COc1ccccc1NC(=O)CSc1nc(O)cc(=O)n1-c1ccccc1OC | . | -11.0 | 9.3% | 23.6% | 15.4% | 3.29µM*
CCOC(=O)c1sc2ncn(CC(=O)Nc3ccc(F)cc3F)c(=O)c2c1C | . | 10.6 | 5.9%[46.1 µM] | 19.2%[46.1 µM] | . | .
O=C(CC1SCCNC1=O)NCc1ccccc1 (stereo not drawn) | . | -8.7 | . | . | . | .
COc1cc(OC)cc(C(=O)Nc2ccc(Nc3ccccc3)cc2)c1 | -84.0% | -15.6 | . | . | 8.91µM* | 31.7%
Cc1nn(-c2cccc(Cl)c2)c(Cl)c1/C=N/NC(=O)c1cccs1 | ? | ? | ? | ? | -12.5% | 10.4µM*
C[n+]1c(-c2ccccc2)cc(-c2ccc(Cl)cc2)cc1-c1ccccc1 | ? | ? | ? | ? | -19.7% | 1.65µM*
CCN(CC)C(=O)CC(c1ccc(N(C)C)cc1)c1c(O)cc(OC)cc1OC (stereo not drawn) | ? | -20.9 | . | . | -4.8% | ?
CC(CNC(=O)c1nnc(Cc2ccc(F)cc2)o1)c1ccccc1 (stereo not drawn) | . | -14.3 | -8.8%[46.1 µM] | . | . | .
Cc1ccc2c(C(=O)CN3CCN(C4CCCCC4)CC3)c(C)[nH]c2c1 | -20.3% | 35.8 | 17.2% | ? | -28.9% | 2.62µM*
Cn1cc(C(=O)N/N=C/c2ccc3c(c2)OCO3)c2ccccc21 | -7.2% | 6.1 | -11.2%[46.1 µM] | 12.6µM* | ? | 9.9%
O=C(CSc1nc(-c2cccs2)cc(C(F)(F)F)n1)Nc1cc(OCC(F)(F)C(F)F)cc([N+](=O)[O-])c1 | ? | -1.2 | ? | ? | 3.55µM* | ?
O=C(N/N=C/c1cc(Cl)cc([N+](=O)[O-])c1O)c1ccc2c(c1)OCO2 | 105.8% | -23.1 | . | . | ? | ?
CCCCOc1ccccc1-c1ccccc1CN1[C@@H](C(C)C)COCCS1(=O)=O | . | -32.1 | . | . | ? | .
CC1CCN(C(=O)c2ncn3c2C(=O)NC[C@H]3C)CC1 | . | -11.3 | . | . | . | .
Cc1cccc(C)c1Oc1nc(-c2ccccc2)ncc1S(=O)(=O)c1ccccc1 | ? | 24.1 | 0.2% | 15.9%[46.1 µM] | -16.2% | 2.08µM*
COc1ccc(C(NC(=O)C(C)C)c2c(O)ccc3ccccc23)cc1 (stereo not drawn) | -0.5% | -30.8 | . | . | -26.9% | ?
CCc1ccc(OCC(=O)Nc2cc(-c3nc4cc(C)ccc4o3)ccc2C)cc1 | . | 50.0 | ? | ? | . | .
CCOc1ccccc1NC(=O)CSc1nnc2c(CC)c(C)nc(N)n12 | . | -4.0 | 5.7% | 0.2% | 15.0% | -2.5%
Cc1ccc(S(=O)(=O)CCC(=O)Nc2ccc(Br)cc2C)cc1 | . | + | -4.2%[46.1 µM] | . | . | .
Cc1c(NC(=O)c2ccc(N3CCCC3)c([N+](=O)[O-])c2)cccc1-c1nc2ccccc2s1 | ? | -33.7 | -6.8% | ? | ? | 10.4µM*
Cc1ccc(C(=O)Nc2ncc(Cc3ccccc3)s2)o1 | -0.6% | -8.3 | ? | 5.17µM* | ? | 375.9%
O=C(Cc1cccc2ccccc12)N/N=C/c1ccncc1 | 10.4µM* | -12.1 | -1.4% | 0.5%[46.1 µM] | -6.2% | 0.0%
SMILES | Pf growth 96h | HCMV antiviral | Lassa entry inh | Marburg entry inh | HCV inh | Pf growth 48h
O=C(NCCCl)Nc1ccccc1OCCOc1ccccc1NC(=O)NCCCl | 2.08µM* | 18.3 | ? | -0.8%[46.1 µM] | ? | 2.08µM*
Cc1cc(-c2ccccc2)nc2[n+]1CCN2C | . | -84.3* | -20.1% | -27.6% | -24.8% | .
CN(C(=O)c1cc(-c2ccccc2O)on1)c1ccccc1 | . | 11.0 | ? | ? | . | .
COc1ccc(C2=Nn3c(nnc3-c3ccccc3F)SC2)cc1OCC1CC1 | . | -97.7* | . | . | . | .
COc1ccc2ccc(O)c(CN(C)CC(=O)Nc3ccccc3C(F)(F)F)c2c1 | ? | -2.2 | -3.9% | -18.2%[46.1 µM] | 2.4% | 11.7µM*
CCCC[C@@H]1CNCCN1CC1(c2ccccc2)CC1 | 73.0% | -2.1 | . | . | ? | ?
COc1ccc(CNC(=O)c2ccc3c(=O)n(CCCN4CCCC4=O)c(=S)[nH]c3c2)cc1 | 4.15µM* | -25.7 | -27.6% | -8.0%[46.1 µM] | 3.2% | ?
CC(=O)NC(c1ccccc1)c1nc(-c2cc(F)cc(F)c2)cs1 (stereo not drawn) | . | -26.1 | . | . | . | .
O=C(CC1C(=O)N(c2ccc(F)cc2)C(=O)N1Cc1ccc2c(c1)OCO2)Nc1ccc(F)cc1 (stereo not drawn) | . | -0.7 | -13.4%[46.1 µM] | -7.1%[46.1 µM] | . | .
CN=c1scc(-c2ccccc2F)n1/N=C/c1ccc(O)c(O)c1O | -45.6% | -78.5* | ? | ? | -22.3% | ?
O=C(COC(=O)c1ccc(O)cc1O)NC1CCS(=O)(=O)C1 (stereo not drawn) | -23.2% | 1.4 | 3.2% | -2.2%[46.1 µM] | 14.3% | -5.3%
COc1ccc(NC(=O)CCS(=O)(=O)c2nc(-c3ccc4c(c3)OCO4)cc(C(F)(F)F)n2)cc1 | . | -75.8* | -31.7%[46.1 µM] | -17.1%[46.1 µM] | . | .
Cc1ccc(CCNC(=O)NCc2noc3ccc(C)cc23)cc1 | . | -10.6 | -6.9%[46.1 µM] | . | . | .
CCCOc1ccccc1N/C(=N/c1nc(C)cc(C)n1)NC(=O)Nc1ccc(Cl)cc1 | 28.0% | -38.4 | ? | 0.708µM* | ? | 13.1µM*
